Bioassay records from PubChem.
Hits are enriched below; roughly 7.5% of the tested compounds scored in any of these assays.
FLuc modulator: inhibits or activates purified firefly luciferase, miR-21 counter-screen. AID 588342. purified FLuc, Km substrates, luminescence inhibition. hit rate 6.9% among 360,000. Potency, µM (titrated, usually from 57.5 µM), for inactives: at the highest dose activity change, negative = inhibition, usual class: inhibitors. P08659;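 also: plate controls were vehicle for no effect and reference inhibitor for full effect; nearly all actives have a fitted effect of over 55% in size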
Target sequence (P08659 whole entry, looked up): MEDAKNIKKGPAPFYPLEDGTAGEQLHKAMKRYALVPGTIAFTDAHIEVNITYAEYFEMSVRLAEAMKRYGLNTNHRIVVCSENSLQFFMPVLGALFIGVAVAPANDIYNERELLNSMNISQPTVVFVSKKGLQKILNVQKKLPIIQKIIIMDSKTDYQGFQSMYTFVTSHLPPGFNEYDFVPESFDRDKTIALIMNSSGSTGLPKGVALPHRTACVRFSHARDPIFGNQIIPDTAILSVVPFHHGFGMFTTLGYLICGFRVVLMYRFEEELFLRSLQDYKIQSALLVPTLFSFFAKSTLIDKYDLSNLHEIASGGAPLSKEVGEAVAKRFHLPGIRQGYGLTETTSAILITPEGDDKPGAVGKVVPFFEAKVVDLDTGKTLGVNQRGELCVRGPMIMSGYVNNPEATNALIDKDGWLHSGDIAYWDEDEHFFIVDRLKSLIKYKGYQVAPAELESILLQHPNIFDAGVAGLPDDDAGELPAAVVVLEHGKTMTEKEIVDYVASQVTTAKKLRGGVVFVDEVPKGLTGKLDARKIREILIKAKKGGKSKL
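Purified P. pyralis luciferase (10nM final) with 10uM D-luciferin and 10uM ATP (Km levels) in 50mM Tris acetate pH 7.5, 10mM Mg acetate, 0.01% Tween-20, 0.05% BSA; qHTS 6-point titration, ~60 µM downward; luminescence read.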
ELG1 genotox: induces genotoxicity in HEK293T cells with luciferase-tagged ELG1; HEK293T ELG1-luciferase reporter, luminescence, 16 h; Potency, µM (doses to about 46 µM), for the others: at the highest dose activity change, positive = activation, hits mostly activators; hit rate 1.3% among 330,000; AID 504466; also: % of control where 0% means no effect; nearly all actives have a fitted effect of over 60% in size
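Genotoxic stress is detected as increased luminescence from luciferase-tagged ELG1 in HEK293T cells, measured with ONE-Glo after a 16 hr treatment at 37 °C.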
Rab9 promoter act: activates the Rab9 promoter. Huh7 Rab9 promoter-luciferase reporter, luminescence, 24 h. hit rate 2.8% among 320,000. Potency, µM (doses to about 9.22 µM), for the others: at the highest dose activation, negative = inhibition, usual class: activators. AID 485297; also: % of control where 0% means no effect; nearly all actives have a fitted effect of over 60% in size
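Stable Rab9-luc Huh7, 1500 cells/well, 2 h settle; cmpd in DMSO, 24 h, 37 °C/5% CO2; luciferase reagent 10 min RT; luminescence.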
SMN2 splice up: increases expression of the SMN2 splice variant; AID 1458; HEK293 SMN2-luciferase splicing reporter, luminescence, 30-36 h; hit rate 2.8% among 210,000; Potency, µM (titrated, usually from 46.1 µM), for inactives: top-dose activity change, positive = activation, most hits filed as activators; also: % of control where 0% means no effect; nearly all actives have a fitted effect of over 55% in size
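HEK293 cells carry an SMN2 […]–luciferase reporter in which exon 7 inclusion puts luciferase in frame. Cells were plated 10-12 h before compound addition, then incubated 30-36 h at 37C. ONE-Glo luminescence was read; sodium butyrate at 4.5 mM final served as control.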
NPC1 promoter act: NPC1 promoter activation; Huh7 NPC1 promoter luciferase reporter, 24 h; Potency, µM (highest dose often 9.22 µM), for inactives: at the top dose activation, hits mostly activators; hit rate 2.4% among 320,000; AID 485313; also: % of control where 0% means no effect; nearly all actives have a fitted effect of over 60% in size
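Compounds in DMSO were transferred onto Huh7 NPC1-luciferase reporter cells pre-incubated 2 h; after 24 h at 37 °C, Amplite reagent was dispensed and luminescence recorded 10 min later.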
* hit, by the source's call; ? = inconclusive; / = not tested or not shown; [ ] = remark or other dose. Calls follow the shape of the dose curve; as a rule, active = well fitted curve in the direction sought with a large enough effect; inconclusive = small, poorly fitted or top-dose-only effect, or another doubt; inactive = no such curve, though single readings can be large; an effect the other way counts as inactive or inconclusive. Potency is read from the fitted curve at half-maximal effect.

SMILES | FLuc modulator | ELG1 genotox | Rab9 promoter act | SMN2 splice up | NPC1 promoter act
CC(/C=N/NC(=O)c1nnn(-c2nonc2N)c1C(C)C)=C\c1ccco1 | 5.36µM* | 1.4%[9.26 µM] | 8.2% | / | -2.8%
COc1ccc(/C=C/C(=O)Nc2ccccc2C(F)(F)F)cc1 | ? | 9.6% | ? | ? | ?
Cc1cccc(C)c1OCC(=O)Nn1c(COc2ccccc2)nc2ccccc2c1=O | ? | -0.2% | -0.5% | -11.6% | -1.9%
COc1ccc(N2Cc3ccc(OC)c(OC)c3C2=O)cc1 | 4.78µM* | 10.3µM* | ? | / | 2µM*
CC(C)=C[C@H]1[C@@H](C(=O)Oc2ccccc2C(C)C)C1(C)C | / | / | / | -6.2%[9.22 µM] | /
Cc1ccc(-c2nn(-c3ccccc3)cc2CO)cc1 | 15.1µM* | ? | ? | / | ?
Cc1cc(C(=O)CSc2nc3ccccc3o2)c(C)n1C1CC1 | 13.5µM* | 18.4µM* | 2.24µM* | 11.2µM* | 2.24µM*
O=C(NC(=S)Nc1nc(-c2ccccc2)cs1)c1ccco1 | ? | -3.1% | -0.9% | -4.8% | 5.3%
Cc1ccccc1CN1CCN(CCCc2ccccc2)C(CCO)C1 (stereo not drawn) | 2.9% | -6.4% | -7.3% | / | -7.2%
Cc1nc(SCc2ccccc2F)c2cnn(-c3ccccc3)c2n1 | ? | 8.7% | ? | 35.5µM* | 7.4%
CN1CCN(c2nc3ccccn3c(=O)c2/C=C(\C#N)S(=O)(=O)c2ccc(Cl)cc2)CC1 | -1.6% | -0.9% | -5.8% | / | -1.4%
Cc1ccc(C)c(NC(=O)CCC(=O)N/N=C/c2ccc3c(c2)OCO3)c1 | 10.7µM* | 1.6% | -2.4% | / | -0.1%
Cc1ccc2nc(CSc3nc(C)cc(C)c3C#N)[nH]c2c1 | 3.38µM* | ? | ? | 4.47µM* | 11.8%
CCOC(=O)N1CCC(N2Cc3cccc(C(=O)Nc4ccc(OCC)cc4)c3C2=O)CC1 | 12µM* | -6.7% | -1.7% | / | 0.7%
Cc1ccc(C(=O)N(Cc2nnc(-c3ccc(Cl)cc3)o2)C2CC2)o1 | -26.5% | 1.1% | -4.7% | / | 0.6%
N#C/C(=C\c1cccc([N+](=O)[O-])c1)C(=O)Nc1cccnc1 | -5.2% | 3.4% | -0.8% | -4.8% | 0.0%
O=C1CCCC2=C1C(c1ccccc1)CC(=O)N2c1ccc(F)cc1F (stereo not drawn) | -2.1% | -2.1% | -3.7% | -11.5% | 0.6%
Cc1ccc(OCC(=O)NNC(=S)NC(=O)C(C)(C)C)c(Br)c1 | 26.9µM* | 4.1% | 5.4% | -47.4% | 0.7%
COCCCn1c(C)cc(C(=O)COC(=O)C23CC4CC(CC(O)(C4)C2)C3)c1C | ? | ? | 0.631µM* | / | ?
CCC(C)c1ccc2oc(-c3ccc(NC(=O)c4ncn[nH]4)cc3)nc2c1 (stereo not drawn) | 2.69µM* | ? | 6.2% | 25.6% | 15.4%
COc1cc(/C=C/c2nc(C#N)c(N3CCCCC3)o2)cc(OC)c1OC | ? | / | / | 17.4% | /
O=C(c1ccncc1)N1CCC2(CC1)CN(c1ccncc1)C2 | / | / | / | 4.9% | /
CN(Cc1ccccc1)Cc1c(F)cccc1F | 14.6% | -4.6% | -3.6% | 1.41µM* | -1.6%
c1csc(-c2cnc3ccccc3n2)c1 | 10.7µM* | ? | ? | ? | 3.98µM*
CCN(CCCNC(=O)Cn1ncc2c([nH]c3ccc(C)cc32)c1=O)Cc1ccccc1 | 4.1% | 2.5%[9.26 µM] | -2.8% | / | -0.9%
SMILES | FLuc modulator | ELG1 genotox | Rab9 promoter act | SMN2 splice up | NPC1 promoter act
CCN(CC)CCNc1oc(-c2ccccc2)nc1S(=O)(=O)c1ccccc1 | / | 0.6% | / | / | /
COc1cc(C(=O)NCC(c2ccco2)S(=O)(=O)c2cccs2)cc(OC)c1OC (stereo not drawn) | 1.7% | / | / | / | /
Nc1[nH]n(-c2ccccc2)c(=O)c1N=Nc1ccccc1[N+](=O)[O-] | ? | 3.16µM* | 0.562µM* | ? | 2µM*
Cc1nc(-n2nc(C)c(Cc3ccccc3Cl)c2C)sc1C(=O)Nc1ccccc1F | -3.0% | / | / | / | /
COc1ccccc1OCc1ccc(C(=O)N(C)C)o1 | ? | 17.6% | -7.9% | ? | 1.7%
Cc1cccc(C=Nc2ccc3c(c2)oc2ccccc23)c1O | ? | 15.6% | 3.98µM* | 10µM* | 26.3%
CSc1cccc(NC(=O)c2cnn3ccccc23)c1 | 4.26µM* | ? | 2µM* | / | 2.51µM*
CCCCCCC(=O)N1CCCC(c2nc(-c3cccc(OC)c3)no2)C1 (stereo not drawn) | -4.0% | -3.6% | -3.2% | / | -5.9%
O=C(Nc1ccc2oc(-c3ccccc3)nc2c1)c1ccc2c(c1)OCCO2 | 5.36µM* | -11.2% | 18.0% | -45.9% | 0.3%
CCOc1cc(C2NN=C(c3ccccc3)S2)ccc1OCc1ccc(F)cc1 (stereo not drawn) | 6.01µM* | 8.2µM* | 3.16µM* | 12.6µM* | ?
CNc1nc(-c2ccccc2)[n+](-c2ccc(C)cc2)s1 | 6.75µM* | 0.5% | 11.8% | / | 13.4%
COc1ccc(Cl)c2sc(NC(=O)C3=COCCO3)nc12 | ? | ? | -5.0% | / | 21.7%
O=C(Nc1ccc2nc(-c3ccccc3)[nH]c2c1)c1cccs1 | 5.36µM* | ? | ? | -22.7% | 19.6%
COc1ccc(S(=O)(=O)N2CCC(C(=O)N[C@@H](C)C(=O)NCc3ccccc3OC)CC2)cc1 | 2.2% | -0.5% | -7.5% | / | 0.3%
Cn1nc(C(=O)NCc2ccccc2)c2ccccc2c1=O | -0.7% | ? | 9.1% | 7.9% | -0.3%
COC(=O)C1CCN(c2csc3ccc(C)cc3c2=O)CC1 | 6.01µM* | / | / | / | /
CC(=O)c1cnc2nc(SCc3ccc(C)cc3)nn2c1C | -6.9% | 0.1% | 4.0% | / | -2.7%
CN1C(=O)C(C(=O)Nc2ccccc2F)c2ccccc21 (stereo not drawn) | 19µM* | -1.4% | 3.4% | 8.0% | -0.1%
Nc1nnc(CC(=O)N/N=C/c2ccccc2OCc2ccccc2F)s1 | 1.4% | -2.4% | -0.1% | / | 0.8%
c1ccc(-c2ccccc2-c2nc(-c3ccncc3)no2)cc1 | -1.6% | -2.1% | 0.1% | 3.16µM* | -2.9%
O=[N+]([O-])c1ccccc1OCCCn1cnc2ccccc21 | 5.36µM* | ? | 2µM* | 11.2µM* | 2.82µM*
COc1ccccc1CNC(=O)c1csc(Cc2ccc(Cl)cc2)n1 | -0.2% | -3.5% | 0.4% | 4.5% | -4.5%
CCCC(=O)Oc1ccc(-c2nccc(C(OC)OC)n2)cc1 | 13.5µM* | 12.4% | ? | -1.1% | 7.0%
CC(/C=C/c1ccccc1)=N\NC(=O)Cn1nc(C)cc1C | -10.5% | -0.8% | -1.0% | -0.3% | 5.4%
CCc1ccc(CC2S/C(=C(\C#N)C(C)=O)NC2=O)cc1 (stereo not drawn) | ? | -6.5% | -9.4% | 11.2µM* | 2.8%
Brc1ccc(-c2cnc(-c3cccs3)o2)cc1 | 5.36µM* | ? | 3.98µM* | ? | ?
